# Measurements: the OligoGym collection
# Target: DLAT
# Experiment: pooled miR-30 sensor sort-seq; sequence = guide strand
# Settings: shRNA
# Further: reference of the scale not given here.
row,Sequence,sensor-assay potency score (higher = more potent)
1,TGATTTTGTCTTATAACTGTGT,0.275
2,TTTCTCTACTGCCAACTTCTTT,-1.09
3,TTGATTGCATTAATCGCTGTGC,0.199
4,TTTTAAATCTGTTACTTCGGTT,-0.836
5,TATCTGTGAAGACACCTGTAGG,-1.1
6,TTGGTGATTCTACCATCTGGTC,-1.07
7,TAATCGCTGTGCAATAACCCGA,-0.457
8,TTGTGTAAGATCAATCCCTTTC,-0.362
9,TTTGTCTTATAACTGTGTCCAT,-0.255
10,TTCTCCCATATTTACATCGATA,-1.59
11,TCTTTTTCTACAATGATACAGA,-0.772
12,TTCATTATCTGCAGGGACCAGT,-0.346

# Target: DLGAP2
# Experiment: as above
# Settings: shRNA
row,Sequence,sensor-assay potency score (higher = more potent)
1,TAGAACGTTTAAAACGTCCGTG,-0.169
2,TTGTATATGAGACAGCTGCTGT,-0.506
3,TTTACCGAGAATTTCCTCCGAG,0.34
4,TAGATCTCGATGCTGTCCGCGC,-0.416
5,TTCAACTTCACTGAAGACGGAC,-0.0753
6,TTTTTTTGAATGCTACAGCTGG,-0.304
7,TTGTCTGTCGGGCAGGTCCAGG,-1.29
8,TTGACGTCGTTGTTGCTCTTGG,0.201
9,TTGTTCGGAAACATCCCGGGAG,0.236
10,TAGCTGTGACTCCTTGTTCGGA,-0.676
11,ATAGGTGCTGTCGCTGTCCAGG,-0.97
12,TCCTTGTTCGGAAACATCCCGG,-1.01

# Target: DMBX1
# Experiment: as above
# Settings: shRNA
row,Sequence,sensor-assay potency score (higher = more potent)
1,TTTTACTGTTCAGGGTAGCTGA,-0.522
2,TCACGCATCACCACATCTGGGT,0.0309
3,TGGGTAGTGAGTCTTCTGGAAG,-2.04
4,TTGAACCACACCTGCACCCGGG,-0.844
5,TGAGCCGTGAACGCTGTGCGGC,-1.33
6,TTGTACATGGCGCTGAGTGAGT,-0.81
7,TGAACCACACCTGCACCCGGGC,-1.56
8,TTCTTCCGGAACTTGGCCCGGC,-0.414
9,TTACTGTTCAGGGTAGCTGATG,-1.25
10,TTCCTTCTGCAGGCTACGCTGC,-1.18
11,TCTGGGTAGTGAGTCTTCTGGA,-0.662
12,TGACTGCTCAGACAGACTCAGG,-1.97

# Target: DMKN
# Experiment: as above
# Settings: shRNA
row,Sequence,sensor-assay potency score (higher = more potent)
1,TAGTTCTGATCGGCTCTGCCTG,-0.576
2,TGTAATTGTAGTTCTGATCGGC,0.784
3,TTGTTGTCACCATTGCTGCCAC,-0.584
4,TTGGATTTAAAATTCTTCCAGA,0.603
